# In PubChem BioAssay (NCI):
# The panel holds about 83,000 compounds, 20% with a hit somewhere; the sample as a whole holds those more often.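 The endpoint reported here, percent growth, reads 100 for growth as untreated, 0 for no net growth and -100 for all cells dead.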 Values without a mark were called inactive. The source made the active and inactive calls.
# Test system: MOLT-4 leukemia
# Assay: NCI-60 one-dose screen, 48 h (100 = growth as untreated, 0 = no growth, -100 = all killed)
# Details: 10 µM unless noted
# Experimental: Growth inhibition of the MOLT-4 human tumor cell line is measured as a screen for anti-cancer activity. Cells are grown in 96 well plates and exposed to the test compound for 48 hours. Compounds are tested at a single concentration, which is 10^-5 M for most compounds. The reported endpoint is percent growth (GI% or GIPRCNT), where numbers from 0 - 100% represent growth inhibition, and numbers from -100% - 0 represent cell death. For example, a value of 40 represents 60% growth inhibition. A value of 0 means no net growth occurred over the course of the experiment. A value of -40 indicates 40% of cells at the beginning of the experiment died by the end of the experiment. A value of -100 means all cells are dead at the end of the experiment.
# NCI-60 Human Tumor Cell Lines Screen was performed using the standard one-dose NCI protocol, which is described in more detail at https://dtp.cancer.gov/discovery_development/nci-60/default.htm.
# Compounds with GIPRCNT values below 10 were considered active. Activity score was based on GIPRCNT using the following formula: […]
# Score is 0 for GIPRCNT values of 100 or above, 50 for GIPRCNT values of 0, and 100 for GIPRCNT values of -100.
row,Structure (SMILES),growth
1,O=C(O)c1ccc(-n2cc(/C=N/Nc3ccc(Cl)cc3Cl)c(-c3ccccc3)n2)cc1,88.9%
2,C=C(C)[C@@H]1CC[C@]2(C(=O)NCCCO)CC[C@]3(C)[C@H](CC[C@@H]4[C@@]5(C)CCCNC(C)(C)[C@@H]5CC[C@]43C)[C@@H]12,30.5%
3,N#CC(C#N)=C1NC(c2ccccc2)=C(c2ccccc2)C(c2ccccc2Cl)=C1C#N,81.5%
4,C=C1C(=O)O[C@H]2[C@H]1CC/C(C=Nc1c(N)cc(C(F)(F)F)cc1Br)=C\CC[C@@]1(C)O[C@@H]21,-2.99% (active)
5,O=C1CC23OC4ON=C(Br)C4C2C(O)c2ccccc2N13 (stereo not given),99.6%
6,S=c1ssnc1-c1cc2ccccc2o1,51.1%
7,COc1ccc(OCC(=O)OC(C)C)cc1,91.1%
8,Cc1c(Cl)cccc1NC(=O)c1sc2nc3c(cc2c1N)CCCCCC3,17.3%
9,CCn1cc(C(=O)O)c(=O)c2cc(F)c(N3CCN(CC(=O)Nc4ccc(/C(C)=N/OC)cc4)CC3)cc21,96.4%
10,Cc1ccc(CS/C(=C\c2ccc([N+](=O)[O-])cc2)C(=O)c2ccc(F)cc2)cc1,3.17% (active)
11,C#Cc1cccc(Nc2ncnc3ccc(NC(=O)c4ccccc4)cc23)c1,59.5%
12,NS(=O)(=O)c1ccc(-n2ncc(NC(=O)Nc3ccc(S(=O)(=O)Nc4nccs4)cc3)c2-c2ccccc2)cc1,100%
13,COc1ccc(-c2nc(C#N)c(NCC(c3ccco3)N3CCCC3)o2)cc1 (stereo not given),29.7%
14,CN(CCC#N)C(=O)Nc1ccccc1,99.7%
15,Nc1ccccc1NC(=O)c1ccc(CSc2nc(N3CCOCC3)c3cccn3n2)cc1,1.08% (active)
16,COC(=O)c1nc(-c2ccccc2)oc1S(=O)(=O)n1nc(C)cc1N,14.6%
17,CCOC(=O)/C=C1\SC(=Nc2ccc(C#N)cc2)N(CCN2C(=O)/C(=C/C(=O)OCC)SC2=Nc2ccc(C#N)cc2)C1=O,9.39% (active)
18,O=C(Nc1cc(=O)[nH]c(=O)[nH]1)C(Cl)Cl,98.4%
19,COc1ccc(Cl)c([N+](=O)[O-])c1,95.2%
20,NC[C@@H]1CCN(c2cc3c(cc2F)c(=O)n(N)c(=O)n3Cc2ccc(-c3ccccc3)cc2)C1,50.4%

row,Structure (SMILES),growth
1,C=C(C)[C@@H]1CC[C@]2(C(=O)O)CC[C@]3(C)[C@H](CC[C@@H]4[C@@]5(C)C[C@@H](CC#Cc6ccccc6C)C(=O)C(C)(C)[C@@H]5CC[C@]43C)[C@@H]12,13.3%
2,COc1cc(C)ccc1Oc1nc(Nc2ccc(N3CCOCC3)cc2)ncc1N=Cc1cc(C(F)(F)F)cc(C(F)(F)F)c1,44.7%
3,COc1ccc(-c2cc(-c3nnc(SCC(=O)Nc4ccc(C(C)=O)cc4)o3)c3ccccc3n2)cc1,23%
4,COc1cc(/C=C/C(=O)c2cccs2)ccc1OCc1ccc(Cl)nc1,86.6%
5,CC(C)(C)c1nc2c(s1)c1nc(N)ncc1c1ccc(NS(=O)(=O)c3c(F)cccc3F)c(F)c12,59.5%
6,COC(=O)/C=C1\SC(=Nc2cccc(OC)c2)N(CCc2c[nH]c3ccccc23)C1=O,2.83% (active)
7,O=C(O)COc1ccc2c(=O)c3sc4c(=O)c5ccccc5c(=O)c4c3c(=O)c2c1,45.1%
8,CC(=O)[C@@H]1CC[C@]2(C(=O)O)CC[C@]3(C)[C@H](CC[C@@H]4[C@@]5(C)Cc6c([nH]c7ccccc67)C(C)(C)[C@@H]5CC[C@]43C)[C@@H]12,49.6%
9,Nc1c(C(=O)Nc2cccc3ccccc23)sc2nc3c(cc12)COCC3,35%
10,Nc1ccc2c(c1)C(=O)C(=O)c1c-2nc2ccccn12,-32.8% (active)
11,c1cc(CNC23CC4CC(CC(C4)C2)C3)cc(C[N+](Cc2cccc(CNC34CC5CC(CC(C5)C3)C4)c2)(Cc2cccc(CNC34CC5CC(CC(C5)C3)C4)c2)Cc2cccc(CNC34CC5CC(CC(C5)C3)C4)c2)c1 (stereo not given),-21.9% [42 µM] (active)
12,CCCCc1nc(Cl)c(C2CC(c3ccc(Cl)cc3)=NN2c2cc(Cl)cc(Cl)c2)[nH]1 (stereo not given),24.6%
13,COc1ccc(/C=C/C(=O)/C=C(/C=C/c2ccc(OC)c(OC)c2)OB(F)F)cc1OC,1.45% (active)
14,O=C1Nc2ccccc2C12C=C(c1ccccc1)Nc1c2c(-c2ccccc2)nn1-c1ccccc1 (stereo not given),16.4%
15,CCOCCc1c(O)nc(SC)[nH]c1=O,116%
16,O=C1[C@@H](OS(=O)(=O)CC(F)(F)F)[C@H](c2ccc(F)cn2)N1c1cc2c3ccccc3ccc2c2ccccc12,0.0781% (active)
17,CCCCc1n(Cc2ccc3ccccc3c2)c2ccccc2[n+]1Cc1ccc2ccccc2c1,-60.9% (active)
18,C=CCn1c(SCC(=O)Nc2ccc(C(=O)/C=C/c3ccc(Cl)cc3)cc2)nnc1-c1cc(OC)c(OC)c(OC)c1,70.8%
19,CCCCCCCCCCCCCC1=NCC[N+]1(CCO)Cc1ccccc1 (stereo not given),-58.1% (active)
20,CCc1n(Cc2ccc3ccccc3c2)c2ccccc2[n+]1Cc1ccc2ccccc2c1,73.4%
